Experimental data published in PubChem BioAssay (NCATS).
Results filed as inconclusive are left out. A call without a number means that no potency is given here. Active and inactive are the calls of the source. Unless noted, calls follow the shape of the full dose curve.

Key:
[1] = Primary qHTS for Huh7 cytotoxicity: counterscreen for inhibitors of MERS-S pseudotyped particle cell entry (AID 1479147); details: outcome: dose series up to 57.1 µM unless noted
[2] = Primary qHTS for inhibitors of MERS-S pseudo-typed particle cell entry (AID 1479149); details: outcome: dose series up to 57.1 µM unless noted; also: nearly all actives have a fitted effect of over 60% in size
[3] = Primary qHTS for Vero E6 cytotoxicity: counterscreen for inhibitors of SARS-S pseudo-typed particle cell entry (AID 1479150); details: outcome: dose series up to 57.1 µM unless noted
[4] = Cytotoxicity counterscreen for inhibitors of SARS-CoV-2 cell entry (AID 1645845); details: outcome: dose series up to 57.1 µM unless noted; also: nearly all actives have a fitted effect of over 50% in size; also: potency is read from the fitted curve at half-maximal effect
Summary of the method: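 Expi293F/hACE2 cells seeded overnight; cpd pin-transferred in DMSO, 1 h preincubation, + media, 48 h 37 C 5% CO2; ATPLite 1step luminescence; normalized to cells and no cells.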

[5] = molecular target: Glutathione peroxidase 1 (Homo sapiens) (UniProt P07203); assay: Primary qHTS Assay for Inhibitors of Recombinant Selenoprotein Glutathione Peroxidase 1 (GPX1) (AID 1845191; active = well fitted curve in the direction sought with a large enough effect; an effect the other way counts as inactive or inconclusive; also: nearly all actives have a fitted effect of over 65% in size)
Summary of the method: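 Recombinant GPX1 (10 nM final) was preincubated with compound for 30 min at room temperature, then reacted with 1 mM GSH, 0.5 mM CHP, 0.5 mM NADPH and 100 nM glutathione reductase; NADPH fluorescence (340/450 nm) was read at 0 and 15 min.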

[6] = Primary qHTS to identify inhibitors of SARS-CoV-2 cell entry (AID 1645846); details: SARS-CoV-2 pseudovirus cell entry assay, luminescence; activity change, negative = inhibition: at 57.1 µM (top of the series) unless noted; also: nearly all actives have a fitted effect of over 45% in size; also: potency is read from the fitted curve at half-maximal effect
Summary of the method: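 Data are normalized to wells receiving SARS-CoV-2-S pseudoparticles and those given bald particles. Entry signal was luciferase luminescence in stable hACE2 Expi293F cells, 48 hr post-infection, after 1 hr compound pretreatment.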

[7] = molecular target: Phospholipid hydroperoxide glutathione peroxidase GPX4 (Homo sapiens) (UniProt P36969); assay: Primary qHTS Assay for Inhibitors of Recombinant Selenoprotein Glutathione Peroxidase 4 (GPX4) (AID 1845192; active = well fitted curve in the direction sought with a large enough effect; an effect the other way counts as inactive or inconclusive; also: nearly all actives have a fitted effect of over 65% in size)
Summary of the method: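 GR-coupled readout: 100 nM GR, 1 mM GSH, 0.5 mM NADPH; NADPH fluorescence (ex 340/em 450 nm) read at t=0 and after 15 min RT. GPX4 200 nM, preincubated 30 min with compound; substrate 0.5 mM CHP.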

[8] = KB-8-5-11 P-gp reporter qHTS against the NCATS DSHEA and TCM libraries (AID 1919977; active = well fitted curve in the direction sought with a large enough effect; an effect the other way counts as inactive or inconclusive)
Summary of the method: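 Cells were seeded, allowed ~4 h to attach, dosed by pin tool (substance titrations), incubated ~72 h at 37C, then lysed with CellTiter-Glo for 30 min at room temperature before luminescence reading.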

[9] = Confirmatory qHTS for VERO E6 Cytotoxicity Assay: Counterscreen for SARS-CoV-2 CPE Assay (AID 1508605); also: nearly all actives have a fitted effect of over 60% in size
[10] = Confirmatory qHTS to identify inhibitors of SARS-CoV-2 cell entry (AID 1645844); also: potency is read from the fitted curve at half-maximal effect; nearly all actives have a fitted effect of over 45% in size
Summary of the method: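 HEK293-ACE2 cells (Expi293F stably expressing human ACE2) were pretreated with compounds for 1 hr at 37C, then infected with MLV-based particles carrying Wuhan-Hu-1 spike (C-terminal 19-aa truncation). Luciferase luminescence read after 48 hr; normalized to spike PP (100%) and bald PP (0%).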

[11] = VSVG counterscreen qHTS to identify inhibitors of SARS-CoV-2 cell entry (AID 1645847); also: potency is read from the fitted curve at half-maximal effect; nearly all actives have a fitted effect of over 65% in size
Summary of the method: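 Counterscreen using VSV-G (not spike) pseudotyped MLV particles on ACE2-expressing Expi293F cells after 1 h compound preincubation; infection ran 48 h at 37 °C. Data normalized to VSV-G PP and bald-PP wells.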

Chain of Glutathione peroxidase 1 (Homo sapiens) (P07203 whole entry, looked up): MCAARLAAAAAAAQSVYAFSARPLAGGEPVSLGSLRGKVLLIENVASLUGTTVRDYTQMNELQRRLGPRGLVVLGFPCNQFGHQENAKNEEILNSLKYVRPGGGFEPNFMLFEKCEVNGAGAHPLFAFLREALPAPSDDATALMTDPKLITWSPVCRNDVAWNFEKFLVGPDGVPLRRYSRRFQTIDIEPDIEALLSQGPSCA
Chain of Phospholipid hydroperoxide glutathione peroxidase GPX4 (Homo sapiens) (P36969 whole entry, looked up): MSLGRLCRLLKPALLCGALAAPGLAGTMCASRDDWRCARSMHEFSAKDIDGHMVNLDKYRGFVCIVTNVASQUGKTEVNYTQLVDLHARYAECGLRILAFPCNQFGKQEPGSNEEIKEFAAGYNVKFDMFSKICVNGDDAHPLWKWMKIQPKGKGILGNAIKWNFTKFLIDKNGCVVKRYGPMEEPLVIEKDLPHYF

Which Potency [1] does the source give for `CN(C)C1C(=O)C(C(N)=O)=C(O)C2(O)C(=O)C3=C(O)c4c(O)ccc(Cl)c4C(C)(O)C3CC12` (stereo unspecified) here?
Its Potency is “inactive”.

What about the Potency [2] of the same compound?
The Potency was “inactive”.

What about the Potency [3] of the same compound?
Its Potency is “inactive”.

And the Potency [4]?
Its Potency is “inactive”.

What about the Potency [5] of the same compound?
The Potency was “inactive”.

With `CN[C@@H]1[C@@H](O[C@H]2O[C@H](CO)[C@@H](N)[C@H](O)[C@H]2O)O[C@H]2C[C@@H](N)[C@H](O[C@H]3[C@H](O)[C@@H](O)[C@H](N)C[C@@H]3N)O[C@@H]2[C@@H]1O` as the compound, how does the Potency [1] read?
Its Potency is “inactive”.

And the Potency [2]?
The Potency was “inactive”.

And the Potency [4]?
Its Potency is “inactive”.

What about the activity change, negative = inhibition [6] of the same compound?
Its activity change, negative = inhibition is -26.5%.

What does the source list for `C[N+]1(CC2CC2)CC[C@]23c4c5ccc(O)c4O[C@H]2C(=O)CC[C@@]3(O)[C@H]1C5` (stereo partly specified)?
Potency [1]: inactive; Potency [2]: inactive; Potency [3]: inactive; Potency [4]: inactive; Potency [5]: inactive; Potency [7]: inactive

Which results are given for `Oc1cc(O)cc(O)c1`?
Potency [1]: inactive; Potency [2]: inactive; Potency [3]: inactive; activity change, negative = inhibition [6]: -21.2%

For `CCCCC/C=C/C/C=C/CCCCCCCC(=O)O`, which Potency [1] is on record?
Its Potency is “inactive”.

And the Potency [2]?
Its Potency is “inactive”.

What about the Potency [3] of the same compound?
Its Potency is “inactive”.

What about the Potency [4] of the same compound?
The Potency was “inactive”.

What about the activity change, negative = inhibition [6] of the same compound?
The activity change, negative = inhibition was -0.957%.

What about the Potency [8] of the same compound?
The Potency was “inactive”.

With `CCCCCCCC(=O)CC[C@@H]1[C@@H](C/C=C\CCCC(=O)OC(C)C)[C@@H](O)C[C@H]1O` as the compound, how does the Potency [1] read?
The Potency was “inactive”.

And the Potency [3]?
The Potency was “inactive”.

For `COc1cc2[nH]c(C)c(CCN3CCN(c4ccccc4)CC3)c2cc1OC`, which Potency [1] is on record?
Its Potency is “inactive”.

What about the Potency [3] of the same compound?
The Potency was “inactive”.

And the Potency [4]?
Its Potency is “inactive”.

And the activity change, negative = inhibition [6]?
Its activity change, negative = inhibition is -39.8%.

With `COC(=O)C1=C(C#N)NC(C)=C(C(=O)OC(C)C)C1c1cccc([N+](=O)[O-])c1` (stereo unspecified) as the compound, how does the Potency [1] read?
The Potency was “inactive”.

What about the Potency [3] of the same compound?
Its Potency is “inactive”.

What about the Potency [4] of the same compound?
The Potency was “inactive”.

Which Potency [1] does the source give for `CCCCCCCC(=O)N[C@H](CN1CCCC1)[C@H](O)c1ccc2c(c1)OCCO2` here?
Its Potency is “inactive”.

What about the Potency [3] of the same compound?
The Potency was “inactive”.

What about the Potency [4] of the same compound?
Its Potency is “inactive”.

Which results are given for `CC(=O)c1ccc2c(c1)N(CCCN1CCN(CCO)CC1)c1ccccc1S2`?
Potency [1]: inactive; Potency [3]: inactive; Potency [4]: inactive; activity change, negative = inhibition [6]: -25.7%

What does the source list for `CC[C@@H]1/C=C(\C)C[C@H](C)C[C@H](OC)[C@H]2O[C@@](O)(C(=O)C(=O)N3CCCC[C@H]3C(=O)O[C@H](/C(C)=C/[C@@H]3CC[C@H](Cl)[C@H](OC)C3)[C@H](C)[C@@H](O)CC1=O)[C@H](C)C[C@@H]2OC`?
Potency [1]: inactive; Potency [3]: inactive; Potency [4]: inactive

Which Potency [1] does the source give for `C=CC[C@@H]1/C=C(\C)C[C@H](C)C[C@H](OC)[C@H]2O[C@@](O)(C(=O)C(=O)N3CCCC[C@H]3C(=O)O[C@H](/C(C)=C/[C@@H]3CC[C@@H](O)[C@H](OC)C3)[C@H](C)[C@@H](O)CC1=O)[C@H](C)C[C@@H]2OC` here?
The Potency was “inactive”.

What about the Potency [3] of the same compound?
The Potency was “inactive”.

What about the Potency [4] of the same compound?
The Potency was “inactive”.

Which Potency [1] does the source give for `N#Cc1ccc2[nH]cc(CCCCN3CCN(c4ccc5oc(C(N)=O)cc5c4)CC3)c2c1` here?
Its Potency is “inactive”.

What about the Potency [3] of the same compound?
The Potency was “inactive”.

What about the Potency [9] of the same compound?
The Potency was “inactive”.

What about the Potency [4] of the same compound?
The Potency was “inactive”.

For `CNS(=O)(=O)CC1CCC(N(C)c2ncnc3[nH]ccc23)CC1` (stereo unspecified), which Potency [1] is on record?
Its Potency is “inactive”.

What about the Potency [3] of the same compound?
The Potency was “inactive”.

And the Potency [4]?
Its Potency is “inactive”.

And the Potency [6]?
Its Potency is “inactive”.

Which Potency [1] does the source give for `Cc1ccc(C2(O)CCN(CCCC(=O)c3ccc(F)cc3)CC2)cc1` here?
The Potency was “inactive”.

What about the Potency [3] of the same compound?
The Potency was “inactive”.

And the Potency [4]?
The Potency was “inactive”.

What does the source list for `CCCCCCCCCC(=O)OCCN1CCN(CC/C=C2\c3ccccc3Sc3ccc(C(F)(F)F)cc32)CC1`?
Potency [1]: inactive; Potency [3]: inactive; Potency [4]: inactive

With `Cc1cncc(CN2CCC(=C3c4ccc(Cl)cc4CCc4cccnc43)CC2)c1` as the compound, how does the Potency [1] read?
Its Potency is “inactive”.

And the Potency [3]?
The Potency was “inactive”.

And the Potency [10]?
Its Potency is 0.607 µM (active).

What about the Potency [4] of the same compound?
The Potency was “inactive”.

And the Potency [6]?
Its Potency is 12.6 µM (active).

And the Potency [11]?
The Potency was 27.1 µM (active).

Which results are given for `CC[C@@H](C(=O)[C@@H](C)[C@@H](O)[C@H](C)CCc1ccc(C)c(O)c1C(=O)O)[C@H]1O[C@](CC)([C@H]2CC[C@](O)(CC)[C@H](C)O2)C[C@@H]1C`?
Potency [1]: inactive; Potency [3]: inactive; Potency [4]: 8.91 µM (active); Potency [6]: 5.01 µM (active)

Which results are given for `COc1c(-c2ccc3cc(NS(C)(=O)=O)ccc3c2)cc(-n2ccc(=O)[nH]c2=O)cc1C(C)(C)C`?
Potency [1]: inactive; Potency [3]: inactive; Potency [4]: inactive

For `CCCCCCCCCC(=O)NO`, which Potency [1] is on record?
Its Potency is “inactive”.

And the Potency [3]?
The Potency was “inactive”.

What about the Potency [4] of the same compound?
Its Potency is “inactive”.

Which results are given for `CC(C)C[C@H]1C(=O)N2CCC[C@H]2[C@]2(O)O[C@](NC(=O)[C@@H]3C=C4c5cccc6[nH]c(Br)c(c56)CC4N(C)C3)(C(C)C)C(=O)N12` (stereo partly specified)?
Potency [1]: inactive; Potency [3]: inactive; Potency [4]: inactive; Potency [6]: 22.4 µM (active)
